FBPA coupling cs: inhibits coupling enzyme system, counter-screen for aldolase hits | coupling enzyme system counterscreen, AmpLite Red fluorescence | activity change, negative = inhibition, % at 58.2 µM, hits read low | 0.67% of 290,000 active | AID 2472; in the data active = activity change below about -30%
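Fluorescence at 525 nm excitation and 598 nm emission measured inhibition of the coupled detection system without aldolase. Compounds (at 57.5 uM final) were preincubated 10 min at room temperature with coupling enzyme reagent before a 20 min substrate/AmpLite Red step.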
Tau fluor cs: counter-screen for tau fibril formation inhibitors. 0.93% of 280,000 active. tau K18 P301L Alexa594 fluorescence, heparin fibrillization. Potency, µM (top dose mostly 57.7 µM), for inactives: at the highest dose activity change, negative = decrease; note: potency is the fitted concentration of half-maximal effect; nearly all actives have a fitted effect of over 55% in size
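Human tau K18 P301L (15 uM unlabeled, 0.24 uM Alexa 594-labeled) in 100 mM sodium acetate pH 7 with 20 uM heparin, 6 hr at 37 C. ThT 30 uM added, 1 hr ambient; Alexa 594 FP and total fluorescence read at 555/632 nm.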
Tau fibril FP: inhibitors of human tau fibril formation; P10636; AID 1468; K18 P301L tau heparin fibrillization, Alexa594 FP, 6 h; 0.39% of 280,000 active; Potency, µM (titrated, usually from 57.7 µM), without a hit: at the top dose activity, negative = inhibition, most hits filed as inhibitors; note: potency is the fitted concentration of half-maximal effect; nearly all actives have a fitted effect of over 55% in size
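FP of Alexa 594-tau after heparin (20 uM) induction. Substrate: human K18 P301L, 15 uM unlabeled, 0.24 uM labeled. Buffer 100 mM sodium acetate pH 7. 6 hr, 37 C.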
USP1 inh: inhibitors of human USP1/UAF1 deubiquitinase | O94782 | recombinant USP1/UAF1, Ub-Rhodamine cleavage fluorescence | Potency, µM (doses to about 57.1 µM), for inactives: at the top dose activity change, negative = inhibition, usual class: inhibitors | 0.23% of 390,000 active | AID 743255; note: potency is the fitted concentration of half-maximal effect; nearly all actives have a fitted effect of over 60% in size
Target sequence (O94782 whole entry, looked up): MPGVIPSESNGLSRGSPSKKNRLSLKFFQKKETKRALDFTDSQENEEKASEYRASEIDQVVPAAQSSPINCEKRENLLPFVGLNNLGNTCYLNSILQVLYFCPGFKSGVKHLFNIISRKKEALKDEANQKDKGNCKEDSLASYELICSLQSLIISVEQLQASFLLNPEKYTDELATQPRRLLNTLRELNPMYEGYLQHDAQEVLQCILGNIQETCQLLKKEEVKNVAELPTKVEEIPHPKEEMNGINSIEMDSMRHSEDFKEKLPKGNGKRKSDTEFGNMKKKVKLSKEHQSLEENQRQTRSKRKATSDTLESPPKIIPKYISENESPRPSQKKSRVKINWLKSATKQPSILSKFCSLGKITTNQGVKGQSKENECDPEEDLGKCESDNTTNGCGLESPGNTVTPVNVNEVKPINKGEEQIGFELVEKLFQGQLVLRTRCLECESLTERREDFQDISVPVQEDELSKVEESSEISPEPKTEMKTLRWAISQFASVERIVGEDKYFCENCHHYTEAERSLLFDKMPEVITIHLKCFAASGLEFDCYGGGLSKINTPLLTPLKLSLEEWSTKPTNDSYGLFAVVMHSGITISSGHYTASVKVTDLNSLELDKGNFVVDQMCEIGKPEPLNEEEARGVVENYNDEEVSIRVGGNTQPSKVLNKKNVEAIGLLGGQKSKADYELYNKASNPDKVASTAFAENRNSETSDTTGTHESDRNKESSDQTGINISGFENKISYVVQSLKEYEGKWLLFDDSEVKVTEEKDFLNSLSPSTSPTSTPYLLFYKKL
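1 nM enzyme complex + cpd, 15 min RT; start with Ub-Rho 150nM final; kinetic fluorescence ex 480/em 540, 6 reads q60 s. Buffer 50mM HEPES pH 7.8, 0.5mM EDTA, 0.1 mg/ml BSA, 1mM TCEP, 0.01% Tween-20.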
Tau fibril ThT: tau fibrillization inhibition (ThT binding); P10636; recombinant tau K18 P301L (four-repeat tau fragment), heparin-induced fibrillization, ThT fluorescence; Potency, µM (titrated, usually from 57.4 µM), inactives show top-dose activity, negative = inhibition, usual class: inhibitors; 2.1% of 270,000 active; AID 1460; note: potency is the fitted concentration of half-maximal effect; nearly all actives have a fitted effect of over 55% in size
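Heparin-induced fibrillization of the P301L-mutant K18 repeat-domain fragment of human tau was followed by ThT binding in quantitative high-throughput format.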
* = called active by the depositor; ? = inconclusive; · = no result shown; [ ] = another dose, or the depositor's remark. A selection: hits, their analogues and other compounds. The true share with any hit is near 2.3%. Unless noted, calls come from the whole dose curve; as a rule, active = well fitted curve in the direction sought with a large enough effect; inconclusive = small, poorly fitted or top-dose-only effect, or another doubt; inactive = no such curve, though single readings can be large; an effect the other way counts as inactive or inconclusive. % is set by controls: 0 for no effect and ±100 for the full control effect.

SMILES | FBPA coupling cs | Tau fluor cs | Tau fibril FP | USP1 inh | Tau fibril ThT
COc1ccccc1CNC(=O)/C(C#N)=C/c1ccc(OC)c(OC)c1OC | 3 | · | · | -21% | ·
COc1cccc2c(=O)c3cccc(N)c3[nH]c12 | -56* | -18% | 15% | -20% | ?
Cc1ccc(NC(=O)COc2ccccc2C(=O)Nc2ccccc2)cc1Cl | 0 | ? | 4.5µM* | 4% | -1%
Cc1nn(C)c(=O)n1-c1ccccc1 | 2 | 0% | 4% | -7% | -2%
COc1ccccc1N1CSC2=C(C#N)C(c3ccc(SC)cc3)CC(=O)N2C1 (stereo not drawn) | -38* | -24% | ? | -7% | 28µM*
CCOc1ccc(/C=N/NC(=O)c2ccc(Cn3cc([N+](=O)[O-])cn3)o2)cc1 | 3 | -10% | -6% | -4% | -22%
Cc1ccsc1C1C2=C(CCCC2=O)Nc2ncnn21 (stereo not drawn) | -30* | 1% | 6% | -2% | -1%
COc1ccc(NC(=O)c2ccc3oc(=O)c(S(=O)(=O)c4ccc(C)cc4)cc3c2)cc1OC | · | -9% | -6% | ? | -1%
COc1cccc(NS(=O)(=O)c2ccc3[nH]cc(C(=O)NCCc4ccc(C)cc4)c(=O)c3c2)c1 | · | ? | ? | -9% | 8%
Nc1ccc(-c2c3ccc(=O)cc-3oc3cc(O)ccc23)cc1C(=O)O | 1 | · | · | 22µM* | ·
C/C(=N\NC(=O)c1cc(-c2cccc(OC(C)C)c2)nc2ccccc12)c1cccnc1 | -1 | · | · | -6% | ·
CC1(C)Oc2ccc3ccc(=O)oc3c2/C(=C/Nc2ccc(O)cc2)C1=O | 2 | 13µM*[quencher] | 8% | -4% | -17%
CCn1c2ccccc2c2cc(NC(=O)COC(=O)c3ccccc3O)ccc21 | 1 | -28% | 1% | 2% | -4%
CC(=O)OCCN(C)c1cc(SC(C)C)c2nonc2c1[N+](=O)[O-] | -23 | ? | -17% | -23% | 14µM*
Cc1c(C(=O)O)nn(-c2cccc(C(F)(F)F)c2)c(=O)c1C#N | -3 | · | · | -20% | ·
O=C1S/C(=C/c2ccccc2)C(=O)N1CC(O)Cn1c2ccccc2c2ccccc21 (stereo not drawn) | -1 | -14% | ? | -22% | -11%
CC(=O)c1ccc(N2CCN(S(=O)(=O)c3ccc4[nH]c5c(c4c3)CCCCC5)CC2)cc1 | · | ? | -7% | -19% | -13%
COC(=O)c1sc2nc(-c3ccco3)ccc2c1N | 3 | ? | 1% | -10% | 7.1µM*
O=C1Nc2ccccc2C1=O | · | · | · | 1% | ·
N#CC(C#N)=C(N)/C(C#N)=C/c1ccc2[nH]ccc2c1 | · | ? | -13% | · | 14µM*
CCOc1ccc(S(=O)(=O)Nc2cc(SCC(=O)O)c(O)c3ccccc23)cc1 | -62* | · | · | 25µM* | ·
S=C(Nc1ccc(Cl)c(Cl)c1)NC1CCN(Cc2ccccc2)CC1 | 2 | ? | 25µM* | -26% | 4%
O=C(Nc1cc(Sc2nc3ccccc3s2)cc([N+](=O)[O-])c1)c1ccccc1 | -3 | 4µM*[quencher] | 5% | -19% | 0%
CC(C)(C)OC(=O)NCCCC1=CC2=CC(=O)C(C)(OC(=O)CCc3ccccc3)C(=O)C2=CO1 (stereo not drawn) | -2 | -6% | ? | · | -11%
CN(C)N1C(N)=C(C#N)C(c2cccs2)C2=C1CC(C)(C)CC2=O (stereo not drawn) | -46* | -12% | -3% | ? | -3%
SMILES | FBPA coupling cs | Tau fluor cs | Tau fibril FP | USP1 inh | Tau fibril ThT
CC(=O)C(C(C)=O)C1(O)C(=O)c2ccccc2C1=O | -30* | -10% | ? | 7.9µM* | 2.8µM*
COc1cc(C(=O)N/N=C(\C)c2ccc(NC(=O)Cc3ccccc3)cc2)ccc1O | · | · | · | -24% | ·
CC1CCN(C(=O)COC(=O)c2ccc(N3CCCC3=O)cc2)CC1 | · | · | · | -20% | ·
Nc1n[nH]c(C2CC2)c1N=Nc1ccc(Cl)cc1 | -1 | 16µM*[quencher] | 13% | -27% | 10µM*
O=C1O/C(=C/Br)CCC1c1cccc2ccccc12 (stereo not drawn) | · | ? | ? | · | 18µM*
O=C1C(Cl)=C(N2CCCCCC2)C(=O)N1c1ccccc1Cl | 5 | · | · | -14% | ·
CCN1CCN(Cc2ccc(NC(=O)c3cc(NC(=O)c4nccnc4N)cc(OC)c3)cc2C(F)(F)F)CC1 | -1 | -23% | -14% | -20% | 2%
CCOC(=O)C1=C(CC)Nc2ccccc2N=C1NC(=O)c1cc(C)on1 | · | · | · | -27% | ·
N#C/C(=C(/O)c1ccco1)c1nc2ccccc2s1 | 11 | -17% | 11% | -16% | ?
COc1cc(OC)c(N(C)C(=O)Cn2ncc3c([nH]c4ccccc43)c2=O)cc1Cl | · | -18% | -7% | -19% | -16%
CCOC(=O)N1CCC(Nc2cccc(SC)c2)CC1 | -44* | -14% | -4% | -25% | -14%
Cc1ccc2c(CC(=O)Nc3ccc(S(=O)(=O)N4CCCCC4C)cc3)coc2c1 (stereo not drawn) | · | ? | ? | -25% | 8%
CCCCCCCCCCC1=C(C)C(=O)C(OC)=C(OC)C1=O | -44* | -22% | 12% | · | ?
CCN(CC)c1ccc(CN(C(=O)c2cc(=O)c3ccccc3o2)C2CCS(=O)(=O)C2)cc1 (stereo not drawn) | · | -23% | -1% | 1% | -12%
CCc1ccc2c(c1)/C(=N/N(C)C(=S)NC)C(=O)N2 | 1 | -24% | -5% | -7% | 32µM*
Cc1cccc(CNC(=O)c2ccc3nc(-c4ccccc4)c(-c4ccccc4)nc3c2)c1 | · | -12% | -4% | ? | 1%
Cc1ccc[n+](-c2nc([O-])sc2/C=N/Nc2ccc([N+](=O)[O-])cc2)c1 | -1 | -24% | -4% | -19% | 14µM*
CN(C)S(=O)(=O)Oc1cccc(C(=O)Nc2cccc(Cl)c2)c1 | 0 | ? | ? | -22% | -7%
CCCCc1nn2c(=O)cc(COC(=O)c3ccc(NC(=O)C4CCCCC4)cc3)nc2s1 | · | 10% | -10% | 6% | 13%
O=C(/C=C/c1cccc([N+](=O)[O-])c1)NC(=S)Nc1ccccc1C(=O)O | -14 | -29% | ? | · | 18µM*
Cc1c(N=c2scc(-c3ccccc3)n2C)c(=O)n(-c2ccccc2)n1C | 5 | -9% | 1% | 5% | -11%
Cc1ccc2c(c1)CC(C)N2S(=O)(=O)c1nnc(NC(=O)C(C)C)s1 (stereo not drawn) | · | -20% | 12% | 9% | ?
